Hits are enriched below; roughly 7% of the tested compounds scored in any of these assays.
HP1b binding inh = inhibitors of HP1-beta chromodomain binding to methylated histone tails; P83916; AlphaScreen HP1-beta / biotin-H3K9me3 peptide binding; Potency, µM (top dose mostly 114 µM), actives largely listed as inhibitors; 0.56% of 390,000 active; AID 540317; also: nearly all actives have a fitted effect of over 70% in size
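HP1-beta protein (50 nM final) preincubated 30 min at room temperature with biotinylated H3(1-18)K9me3 peptide (50 nM) in PBS pH 7.4, 0.01% Tween-20, then compound added for 30 min. AlphaScreen streptavidin donor/nickel chelate acceptor beads (10 ug/mL final), 30 min dark, luminescence read.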
JMJD2A Tudor = JMJD2A Tudor domain (human) inhibition | Potency, µM (doses to about 114 µM), usual class: inhibitors | AlphaScreen JMJD2A-Tudor / H3K4me3 peptide binding | 4.4% of 390,000 active | O75164; also: nearly all actives have a fitted effect of over 50% in size
PI5P4K alpha inh = blocks human PI5P4K alpha kinase activity. P48426. PI5P4Kalpha enzyme, ADP-Glo luminescence, 60 min; hits give low values. max response, %. 1.2% of 330,000 active. AID 652105; active = max response of -50% or lower; inconclusive = between -30% and -50%; inactive = -30% or higher; also: value at the top dose of about 77 µM
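ADP-Glo luminescence end-point read after a 60 min room-temperature kinase reaction of PI5P4Kalpha plus substrate, initiated with ATP at 5 microM final. Buffer: 0.038 M HEPES pH 7.4, EGTA, 0.1% CHAPS, 5% DMSO.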
BAZ2B inh = inhibitors of human BAZ2B bromodomain; Q9UIF8; AlphaScreen BAZ2B-H3K14Ac peptide displacement; Potency, µM (series often up to 114 µM), usual class: inhibitors; 4.4% of 360,000 active; also: nearly all actives have a fitted effect of over 60% in size
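BAZ2B (50 nM) with biotin-H3(5-23)K14Ac peptide (50 nM) in PBS pH 7.4, 0.01% Tween-20, preformed 30 min, then compound 30 min at room temperature; top concentration 110uM. AlphaScreen streptavidin donor/nickel chelate acceptor beads (10 ug/mL final), 20 min dark, signal read.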
PLK1 PBD block = inhibitors of human PLK1 polo-box domain binding. AID 720504. Potency, µM, usual class: inhibitors. 2.8% of 360,000 active. Plk1 PBD binding of FITC phosphopeptide, fluorescence polarization; also: series mostly up to about 57 µM; nearly all actives have a fitted effect of over 65% in size
GCN5L2 inh = GCN5L2 (KAT2A) acetyltransferase inhibition | Q92830 | GCN5L2 HAT assay, ThioGlo1 CoA-SH fluorescence | Potency, µM (series often up to 58.9 µM), hits mostly inhibitors | 0.21% of 390,000 active | AID 504327
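Compounds, pin-transferred from DMSO stocks, meet 20nM GCN5L2 for 15 min before the reaction begins with H3(1-25) peptide (75uM) and acetyl-CoA (70uM). Thiol-reactive ThioGlo1 reports CoA release over 20 min at room temperature.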
Numbers stand for hits; [ ] = dose if it differs, or a comment. Unless noted, calls follow the shape of the dose curve; as a rule, active = well fitted curve in the direction sought with a large enough effect; inconclusive = small, poorly fitted or top-dose-only effect, or another doubt; inactive = no such curve, though single readings can be large; an effect the other way counts as inactive or inconclusive.

CC(NC(=O)/C(C#N)=C/c1cccs1)c1ccccc1 (centres undefined) was read as HP1b binding inh inactive, JMJD2A Tudor inactive, PI5P4K alpha inh inactive, BAZ2B inh inactive, PLK1 PBD block inactive and GCN5L2 inh inactive.
Screening O=C(COC(=O)/C=C/c1ccc(Cl)cc1Cl)Nc1cccc(S(=O)(=O)NC2=NCCC2)c1 returned PI5P4K alpha inh -75 and PLK1 PBD block inactive.
Screening CCC(CC)C(=O)Nc1nnc(-c2cccs2)s1 returned HP1b binding inh inactive, JMJD2A Tudor inactive, PI5P4K alpha inh inactive, BAZ2B inh inactive, PLK1 PBD block 30µM and GCN5L2 inh inactive.
`Cc1ccc(S(=O)(=O)N2CCCN(C(=O)OC(C)(C)C)CC2)cc1` gave HP1b binding inh inactive, JMJD2A Tudor inactive, PI5P4K alpha inh inactive, BAZ2B inh inactive, PLK1 PBD block inactive and GCN5L2 inh inactive.
Screening COc1cc(/C=C2\SC(N)=NC2=O)ccc1OCC(=O)Nc1ccccc1C returned HP1b binding inh inactive, JMJD2A Tudor inactive, PI5P4K alpha inh inactive, BAZ2B inh inactive, PLK1 PBD block inactive and GCN5L2 inh inactive.
Cc1nc(SCC(=O)N2CCN(C(=O)c3cccs3)CC2)c2c(C)c(C)sc2n1 was read as HP1b binding inh inactive, JMJD2A Tudor inactive, PI5P4K alpha inh inactive, BAZ2B inh inactive, PLK1 PBD block inactive and GCN5L2 inh inactive.
CN=c1scc(-c2cccs2)n1/N=C/c1ccc(O)c(O)c1O was read as HP1b binding inh 5µM, JMJD2A Tudor 25µM, PI5P4K alpha inh -75, BAZ2B inh 25µM, PLK1 PBD block 6.7µM and GCN5L2 inh inactive.
`O=C(NCCc1c[nH]c2ccccc12)C1CCC(Cn2c(=S)[nH]c3ccccc3c2=O)CC1` (centres undefined) gave HP1b binding inh inactive, JMJD2A Tudor inactive, BAZ2B inh inactive, PLK1 PBD block inactive and GCN5L2 inh inactive[0.501 µM].
`CCCCn1cnc2c(SCc3ccccc3Cl)nc(N)nc21` gave HP1b binding inh inactive, JMJD2A Tudor inactive, PI5P4K alpha inh inactive and PLK1 PBD block inconclusive.
For COC(=O)c1ccccc1S(=O)(=O)N(CCCN1CCOCC1)Cc1cccs1 the results were HP1b binding inh inconclusive, JMJD2A Tudor 7.94µM, PI5P4K alpha inh inactive, BAZ2B inh 50.1µM, PLK1 PBD block inactive and GCN5L2 inh inactive.
`Cc1cc(C)n(/N=C/c2cc(Cl)cc(Cl)c2O)c(=O)c1` gave HP1b binding inh inactive, JMJD2A Tudor inactive, PI5P4K alpha inh inactive, BAZ2B inh inactive, PLK1 PBD block inactive and GCN5L2 inh inactive.
`C[C@H](CO)N1C[C@H](C)[C@@H](CN(C)Cc2ccncc2)Oc2c(NS(=O)(=O)c3cn(C)cn3)cccc2C1=O` gave HP1b binding inh inactive, JMJD2A Tudor inactive, PI5P4K alpha inh inactive, PLK1 PBD block inactive and GCN5L2 inh inactive.
Cc1ccc(-c2nc(C(=O)NC3CCCCCC3)no2)cc1 was read as HP1b binding inh inactive, JMJD2A Tudor 16µM, PI5P4K alpha inh inactive and PLK1 PBD block 9.5µM.
CC(=O)N(C)Cc1ccc(C(=O)CCl)cc1 was read as HP1b binding inh inconclusive, JMJD2A Tudor inactive, PI5P4K alpha inh inactive, BAZ2B inh inactive, PLK1 PBD block 5.3µM and GCN5L2 inh inactive.
For CC(C)Nc1nc2ccccc2c(=O)[nH]1 the results were HP1b binding inh inactive, JMJD2A Tudor inconclusive, PI5P4K alpha inh inactive, BAZ2B inh inactive, PLK1 PBD block 21µM and GCN5L2 inh inactive.
`COc1ccccc1C(=O)OCC(=O)c1ccc(CNC(C)=O)s1` gave HP1b binding inh inactive, JMJD2A Tudor inactive, PI5P4K alpha inh inactive, PLK1 PBD block inactive and GCN5L2 inh inactive.
